Data taken from PubChem BioAssay AID686979 (National Center for Advancing Translational Sciences (NCATS), 2013).
In all, about 420,000 compounds went through this assay and about 50,000 (12%) were called active. Inconclusive results (about 26%) are left out. The call rests on the fitted dose curve; in most records, active means well fitted inhibition curve with a large enough effect; inconclusive means small, poorly fitted or top-dose-only effect; inactive means flat fitted curve, though single readings scatter. The entries come from a sample that favours actives as a whole. Entries that show only a call come without a potency.
Potency means the concentration at half of the fitted maximal effect.

Test: qHTS for Inhibitors of human tyrosyl-DNA phosphodiesterase 1 (TDP1): qHTS in cells in presence of CPT; further: nearly all actives have a fitted effect of over 55% in size
Details: chicken DT40 Tdp1-/-;hTDP1 cells + 20 nM CPT, ATP luminescence, 48 h; series mostly up to 46.2 µM
In short: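 Chicken DT40 Tdp1-/- cells stably complemented with human TDP1 were seeded at 400 cells/well in medium containing 20 nM camptothecin, exposed to pin-transferred compounds, and grown at 37 °C for at least 48 hr. Viability was read as ATP luminescence.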
For `CCn1c(SCC(=O)Nc2nccs2)nnc1-c1ccco1`, the Potency was “inactive”.
For `COc1cc(OC)cc(-c2nc3nc(C)c(CCC(=O)Nc4ccccc4)c(C)n3n2)c1`, the Potency was 14.6 µM (active).
With `CCS(=O)(=O)NCCc1ccc(OC)c(OC)c1` the Potency was “inactive”.
In the case of `O=[N+]([O-])c1ccc(S(=O)(=O)Nc2cccc(-c3ccc(N4CCCC4)nn3)c2)cc1`, the Potency is reported as “inactive”.
In the case of `CN(C)c1ccc(C2N(C)C(=O)c3ccccc3N2C)cc1` (stereo not drawn), the Potency is reported as “inactive”.
In the case of `COc1ccc(C(CNC(=O)c2cccnc2SC)N2CCOCC2)cc1` (stereo not drawn), the Potency is reported as “inactive”.
With `CCc1cccc(-n2nnc(-c3nsc(NC(=O)c4ccc(C)cc4)n3)c2C)c1` the Potency was 9.2 µM (active).
With `COC(=O)[C@H]1C[C@H](OC(=O)NCc2ccccc2)[C@@]2(O)CN(S(=O)(=O)c3ccc(C)cc3)CC2[C@H]1C(=O)OC` (stereo partly drawn) the Potency was “inactive”.
For `CCc1cc2c(NC(Cc3ccccc3)C(=O)O)ncnc2s1` (stereo not drawn), the Potency was “inactive”.
In the case of `CCC(=O)N1CCc2cc(S(=O)(=O)CCC(=O)N3CCN(c4ccccc4F)CC3)ccc21`, the Potency is reported as “inactive”.
For `COc1cccc(CC(=O)Nc2ccc(-c3csc(C)n3)cc2)c1`, the Potency was “inactive”.
In the case of `COc1ccc(Cc2nnc(N/N=C/c3ccccc3O)[nH]c2=O)cc1OC`, the Potency is reported as 0.0184 µM (active).
In the case of `CC(=O)N1CCN(S(=O)(=O)c2cccc(C(=O)NC3CCC(C)CC3)c2)CC1` (stereo not drawn), the Potency is reported as “inactive”.
In the case of `COc1ccc(C)cc1NC(=O)CN(C)S(=O)(=O)c1ccc2c(c1)n(C)c(=O)c(=O)n2C`, the Potency is reported as “inactive”.
For `CC(=O)c1ccc(NC(=O)C(C)OC(=O)c2ccc(NS(=O)(=O)c3ccc4[nH]c(=O)[nH]c4c3)cc2)cc1` (stereo not drawn), the Potency was “inactive”.
With `O=C(NCCCN1CCOCC1)c1cc(-c2cccc(O)c2)on1` the Potency was “inactive”.
In the case of `CC(OC(=O)c1cccnc1Cl)C(=O)NC1CCCCC1` (stereo not drawn), the Potency is reported as “inactive”.
With `Cc1sc2ncnc(N3CCC(C(=O)Nc4nc5ccc(Cl)cc5s4)CC3)c2c1C` the Potency was 8.2 µM (active).
In the case of `COc1ccc2c(c1)CCc1cnc(-n3ncc(C(=O)NCc4cccnc4)c3C3CC3)nc1-2`, the activity change, negative = growth inhibition is reported as -5.66% [at 9.04 µM] (inactive).
With `Cc1ccc(N(CCC(=O)O)S(=O)(=O)c2cccc(C(F)(F)F)c2)cc1` the Potency was “inactive”.
In the case of `Cc1nn(-c2ccccc2)c(C)c1/C=C/C(=O)OC(C)C(N)=O` (stereo not drawn), the Potency is reported as “inactive”.
In the case of `O=C(O)C1CCCN1c1nc(Cl)ccc1[N+](=O)[O-]` (stereo not drawn), the Potency is reported as “inactive”.
With `CCOc1cc(N2CCOCC2)c(OCC)cc1NC(=O)c1ccc(C)s1` the Potency was 9.2 µM (active).
For `CC(C)C(=O)Nc1nnc(Sc2ccc(N(C)C)cc2)s1`, the Potency was “inactive”.
With `N#Cc1cc([N+](=O)[O-])ccc1NCC1CCCO1` (stereo not drawn) the Potency was “inactive”.
In the case of `CC(C)c1ccc(C2C(C(=O)c3ccco3)=C(O)C(=O)N2CC2CCCO2)cc1` (stereo not drawn), the Potency is reported as 20.6 µM (active).
In the case of `CC12CCCCC1=CC(=O)CC2` (stereo not drawn), the Potency is reported as “inactive”.
For `COc1ccc(S(=O)(=O)N2CCC(C(=O)NCc3ccco3)CC2)cc1C`, the Potency was “inactive”.
With `COc1ccc([C@H]2CC(=O)C=C(c3ccc(C)cc3)C2)cc1` the Potency was “inactive”.
In the case of `O=C(CSc1cccc2cccnc12)N/N=C/c1cccnc1`, the Potency is reported as 23.1 µM (active).
For `CC(C)(C)C1C/C(=C/c2ccco2)C(=O)/C(=C/c2ccco2)C1` (stereo not drawn), the Potency was 23.1 µM (active).
With `CC(C)(C)NC(=O)COC(=O)c1cc(Br)ccc1Cl` the Potency was “inactive”.
With `Cc1ccc(C)c(S(=O)(=O)Nc2cccc(-n3cnnn3)c2)c1` the Potency was “inactive”.
For `CCOC(=O)c1sc(=S)n2c1[nH]c(=O)c1ccc(C(=O)OC)cc12`, the Potency was 10.3 µM (active).
In the case of `Cc1cc(C)c2nc(SCC(=O)N(C)C3CCS(=O)(=O)C3)cc(C)c2c1` (stereo not drawn), the Potency is reported as 23.1 µM (active).
For `CC(=O)c1cccc(NC(=S)N2CCCC2)c1`, the Potency was “inactive”.
For `CN1CCN(CC#CCC2(O)c3ccccc3-c3ccccc32)CC1`, the Potency was “inactive”.
With `N#Cc1cccc(NC(=O)CN2CCCCCC2)c1` the Potency was “inactive”.
For `Cc1cccc(N(C)C(=O)CS(=O)(=O)c2cccc3nsnc23)c1`, the Potency was “inactive”.
With `CCOc1ccc(N2CC(C(=O)N/N=C/c3sccc3C)CC2=O)cc1` (stereo not drawn) the Potency was “inactive”.
With `COc1cc2[nH]c(=O)n(Cc3ccc(C(=O)NC4CCN(Cc5ccccc5)CC4)cc3)c(=O)c2cc1OC` the Potency was “inactive”.
With `COc1ccc(CCNC(=O)CN(C)S(=O)(=O)c2ccc3nc(C)sc3c2)cc1OC` the Potency was “inactive”.
In the case of `COc1cc(OC)cc(C(=O)NNC(=O)CCOc2ccccc2OC)c1`, the Potency is reported as “inactive”.
In the case of `CCc1ccc(NC(=O)c2cc(S(=O)(=O)N3CCCC(C)C3)cn2C)cc1` (stereo not drawn), the Potency is reported as “inactive”.
In the case of `CCn1c(COc2cccc(OC)c2)nnc1SCC(=O)N1CCOCC1`, the Potency is reported as “inactive”.
With `CCCOc1ccc(C(=O)Nc2ccc3oc(-c4cccc(Cl)c4Cl)nc3c2)cc1` the Potency was 8.2 µM (active).
In the case of `Cc1cc2ccccn2c1C(=O)c1cccc(F)c1`, the Potency is reported as “inactive”.
In the case of `O=C(NCCc1ccccc1)C(=O)NCC1OCCN1S(=O)(=O)c1cccs1` (stereo not drawn), the Potency is reported as “inactive”.
For `O=C(NCC1(N2CCCCC2)CCCCC1)c1ccc(NS(=O)(=O)c2ccc(F)cc2)cc1`, the Potency was “inactive”.
In the case of `CCCCNC(=O)Cn1nc(C)c(S(=O)(=O)N2CCOCC2)c1C`, the Potency is reported as “inactive”.
For `Cc1cc(C)c(NC(=O)CSc2nc3ccncc3[nH]2)c(C)c1`, the Potency was “inactive”.
With `COc1ccc(Cc2nnc(SC)[nH]c2=O)cc1` the Potency was 12.6 µM (active).
In the case of `CC(C)CC(N=C1NC(C)(C)Cc2ccccc21)C(=O)O` (stereo not drawn), the Potency is reported as “inactive”.
For `CCn1c(SCC(=O)NCC2CCCO2)nc2ccccc21` (stereo not drawn), the Potency was “inactive”.
For `Nc1ccccc1-c1nc2ccncc2[nH]1`, the Potency was “inactive”.
In the case of `Cc1nc2ccccc2nc(=O)c1NNc1ccc([N+](=O)[O-])cc1`, the Potency is reported as “inactive”.
In the case of `Cc1ccc2c(c1)N(C(=O)CCC(=O)NCc1ccccc1F)CC(C)O2` (stereo not drawn), the Potency is reported as “inactive”.
For `O=C(CN1CCSCC1)N/N=C/c1ccc(F)cc1F`, the Potency was “inactive”.
For `O=C(Nc1cc(C(F)(F)F)ccc1Cl)c1cc2nc(-c3ccc4c(c3)OCO4)cc(C(F)(F)F)n2n1`, the Potency was “inactive”.
For `COc1ccc(C(=O)O)cc1S(=O)(=O)NC1CCN(Cc2ccccc2)CC1`, the Potency was “inactive”.
For `COc1ccccc1N(CC(=O)N/N=C(\C)c1ccccc1O)S(=O)(=O)c1ccc(C)cc1`, the Potency was “inactive”.
In the case of `O=C(CCN1C(=O)c2ccccc2C1=O)Nc1cccc(F)c1`, the Potency is reported as “inactive”.
With `NNc1cccc(C=Cc2ccccc2)cc1=O` the Potency was 2.06 µM (active).
With `CCN(CC(=O)NCc1ccc(F)cc1)S(=O)(=O)c1ccc(Cl)s1` the Potency was “inactive”.
In the case of `O=C1CCCCC1Sc1ccc(Cl)cc1[N+](=O)[O-]` (stereo not drawn), the Potency is reported as “inactive”.
With `COc1ccccc1-c1cc(C(F)(F)F)nc(S(=O)(=O)CCCC(=O)Nc2ccc(F)cc2F)n1` the Potency was 5.17 µM (active).
For `COc1cc(/C=N/n2c(C)n[nH]c2=S)ccc1OCc1ccccc1`, the Potency was “inactive”.
In the case of `CCOC(=O)N1CCC(=NNC(N)=O)CC1`, the Potency is reported as “inactive”.
With `COCC1CCN(C(=O)CCc2nnc(C3(c4ccc(Cl)cc4)CCC3)o2)C1` (stereo not drawn) the Potency was “inactive”.
In the case of `Cc1cc(/C=N/n2cnnc2)c(C)n1-c1cccc(C(=O)O)c1`, the Potency is reported as “inactive”.
With `O=C(O)Cn1c(Cc2ccccc2)nc2ccccc21` the Potency was “inactive”.
In the case of `CC(=C/c1ccccc1)/C=N/NC(=O)c1cc(C)oc1C`, the Potency is reported as “inactive”.
For `CC(=O)c1cccc(Nc2ccc3cc(S(=O)(=O)N4CCC(C)CC4)ccc3n2)c1`, the Potency was 18.4 µM (active).
In the case of `CC(C)(C)C(=O)/C(C#N)=C/c1ccc(O)cc1`, the Potency is reported as “inactive”.
With `COc1ccccc1/C=C/C(=O)NC1CC2CCC1C2` (stereo not drawn) the Potency was “inactive”.
For `Cc1cn(C)c(CC(=O)NCc2ccc(Cl)cc2)c1C(=O)O`, the Potency was “inactive”.
With `CCN(C(=O)CSc1nnc(-c2ccc(OC(F)F)cc2)n1N)C1CCS(=O)(=O)C1` (stereo not drawn) the Potency was “inactive”.
In the case of `O=C(Cc1ccc(Cl)cc1)Nc1ccc2nn(-c3ccc(Cl)cc3)nc2c1`, the Potency is reported as “inactive”.
In the case of `CCCNC(=O)c1ccc(N2CCC3(CC2)CC(c2cccc(Br)c2)=NO3)c(NC(=O)c2ccco2)c1`, the Potency is reported as 5.17 µM (active).
With `Nc1ccccc1Sc1ccc(C(F)(F)F)cc1[N+](=O)[O-]` the Potency was “inactive”.
For `O=C(Nc1ccnn1C1CCN(Cc2cccc(OCCO)c2)CC1)C1CCCC1`, the Potency was “inactive”.
For `COC(=O)c1ccc(CNC(=O)c2ccc3oc(C(C)C)nc3c2)cc1`, the Potency was “inactive”.
In the case of `CCCn1nc(C(=O)OCc2nc(N)nc(Nc3ccccc3C)n2)c2ccccc2c1=O`, the Potency is reported as “inactive”.
In the case of `CCOC(=O)c1c(C)[nH]c(C(=O)NCCN2CCOCC2)c1C`, the Potency is reported as “inactive”.
With `CCOC(=O)C1=CCC(c2ccc(F)cc2)N(S(=O)(=O)c2ccc(C)cc2)C1` (stereo not drawn) the Potency was 16.4 µM (active).
For `C/C(=N\NC(=O)CSc1nc2ccccc2c(=O)n1-c1ccccc1C)c1cccs1`, the Potency was 23.1 µM (active).
For `CC1(c2nnc(-c3ccncc3)o2)CC(c2cccnc2)=NO1` (stereo not drawn), the Potency was “inactive”.
With `O=C(CNC(=O)c1ccccc1Br)NNC(=O)c1cccs1` the Potency was “inactive”.
In the case of `CC(Cc1ccccc1)C(=O)N(C)Cc1ccccc1` (stereo not drawn), the Potency is reported as “inactive”.
With `COc1ccc2oc(=N)c(C(=O)Nc3ccc(Br)cc3)cc2c1` the Potency was “inactive”.
In the case of `CN1C(C(=O)NCC2CC2)CC2Cn3c(nc4ccccc43)C21` (stereo not drawn), the Potency is reported as “inactive”.
For `COc1ccc2cc(C(=O)NCC3CCCO3)[nH]c2c1` (stereo not drawn), the Potency was “inactive”.
For `CC1CCC(NC(=O)c2ccc(N3CCCC3=O)cc2)CC1` (stereo not drawn), the Potency was “inactive”.
In the case of `CCc1ccc(S(=O)(=O)c2nnn3c2nc(NCc2ccccc2OC)c2cc(Cl)ccc23)cc1`, the Potency is reported as “inactive”.
For `CC(C)=CCc1ccc(O)c(=O)cc1C(C)C`, the Potency was 20.6 µM (active).
With `Cc1ccc(CN(C)Cc2cc(=O)oc3cc(C)c(Cl)cc23)cc1` the Potency was “inactive”.
For `Cc1ccc(NC(=O)c2cnc(SCC(=O)NCC3CCCO3)n(C)c2=O)cc1` (stereo not drawn), the Potency was 11.6 µM (active).
In the case of `COc1ccc(CN2CCc3nc(Nc4ccccc4)ncc3C2)c(OC)c1OC`, the Potency is reported as 16.4 µM (active).
